Calls of active or inactive are those of the source. Unless noted, how the calls were made is not given here.
Legend:
[1] = tested on: Wnt5a (protein binding on small-molecule microarray); experiment: Wnt5a binders on small-molecule microarray, primary screen, biophysical, 635/667 nm fluorescence (AID 1142); details: 635 nm fluorescence, higher = more signal;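 further: fluorescence read at 667 nm with signal to noise per printed feature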
[2] = cell viability in Huh7 cells, primary screen, cytotoxicity control for HCV replication inhibitor project, CellTiter-Glo luminescence, basal, 48 h (AID 1143); details: Huh7 HCV replicon, higher = more signal, called active from +8 up or from −8 down;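 further: Huh7 hepatoma cells carrying a hepatitis C replication reporter with no stimulus; test concentration not given here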
[3] = P. aeruginosa biofilm formation inhibitors, primary screen, PAO1 strain, BacTiter-Glo luminescence, LB-PBS (AID 1144); details: 12 h, higher = more signal
[4] = CREB reporter modulators without forskolin, primary screen, cell-based, PC12, CRE-LacZ reporter, unstimulated (AID 1145); details: no forskolin, luminescence, 4.5 h, higher = more signal, called active from +8 up or from −8 down
[5] = CREB reporter modulators under forskolin, primary screen, cell-based, PC12, CRE-LacZ reporter, forskolin-stimulated (AID 1146); details: luminescence, 4.5 h, higher = more signal, called active from +8 up or from −8 down;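 further: PC12 cells with 6xCRE LacZ reporter stimulated by forskolin 10 µM; beta-galactosidase reporter signal reflecting CREB driven transcription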
[6] = target: Streptavidin (Streptomyces avidinii) (UniProt P22629); experiment: streptavidin binders on small-molecule microarray, primary screen, artefact control for SMM compound annotation, biophysical, 635/667 nm fluorescence (AID 1147); details: streptavidin binding, higher = more signal;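 further: signal reflects streptavidin binding to arrayed compounds as a control protein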
[7] = small-molecule binders of probe aInhba, primary screen, biochemical, small-molecule microarray, 635/667 nm fluorescence (AID 1148); details: higher = more signal;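 further: score merges 667nm spot fluorescence with signal-to-noise for antibody binding to printed compounds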
Torsin-1A (Homo sapiens) [8] = target: Torsin-1A (Homo sapiens) (UniProt O14656); experiment: torsin A binders from cell lysate, primary screen, small-molecule microarray, wild-type, 635/667 nm (AID 1149); details: COS7 hTOR1A-WT lysate, 635 nm fluorescence, higher = more signal
Torsin-1A (Homo sapiens) [9] = target: Torsin-1A (Homo sapiens) (UniProt O14656); experiment: small-molecule binders of mutant TOR1A in lysate, primary screen, cell lysate, small-molecule microarray, COS7 lysate, 635/667 nm fluorescence (AID 1150); details: COS7 hTOR1A mutant lysate, 635 nm fluorescence, higher = more signal;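 further: score pools 667 nm emission and signal to noise measuring lysate protein binding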
[10] = tested on: Sonic hedgehog protein (Shh); experiment: small-molecule binders of Shh protein, primary screen, biochemical, small-molecule microarray, 635/667 nm fluorescence (AID 1151); details: small-molecule microarray binding, 635 nm fluorescence; higher = more signal;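 further: Shh protein binding to compounds spotted on small-molecule microarray slides; score combines spot fluorescence intensity with signal-to-noise across triplicate slides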

Streptavidin (Streptomyces avidinii), sequence (P22629 whole entry, looked up): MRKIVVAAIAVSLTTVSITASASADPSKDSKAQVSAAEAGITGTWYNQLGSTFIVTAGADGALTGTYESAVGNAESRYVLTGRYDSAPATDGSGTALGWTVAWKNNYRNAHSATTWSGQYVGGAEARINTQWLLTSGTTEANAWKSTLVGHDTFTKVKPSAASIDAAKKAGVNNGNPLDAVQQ
Torsin-1A (Homo sapiens), sequence (O14656 whole entry, looked up): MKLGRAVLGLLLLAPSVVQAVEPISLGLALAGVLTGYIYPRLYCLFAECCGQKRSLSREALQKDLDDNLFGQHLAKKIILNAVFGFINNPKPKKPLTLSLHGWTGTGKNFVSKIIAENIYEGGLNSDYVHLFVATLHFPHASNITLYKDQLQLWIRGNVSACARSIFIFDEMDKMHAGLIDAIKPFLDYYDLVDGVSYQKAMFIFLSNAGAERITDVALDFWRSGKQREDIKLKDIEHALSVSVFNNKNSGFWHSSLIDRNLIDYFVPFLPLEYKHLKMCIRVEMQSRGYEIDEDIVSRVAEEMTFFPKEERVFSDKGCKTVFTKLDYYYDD

SMILES | composite z-score [1] | z-score [2] | z-score [3] | z-score [4] | z-score [5] | composite z-score [6] | composite z-score [7] | composite z-score (Torsin-1A (Homo sapiens) [8]) | composite z-score (Torsin-1A (Homo sapiens) [9]) | composite z-score [10]
CCCCC#C[C@@H]1C=C[C@H](Oc2ccc(C(=O)OC)cc2)[C@@H](COC(=O)OCC)O1 | 0.769 | -4.3 (inactive) | 0.0612 (inactive) | 0.291 (inactive) | 1.13 (inactive) | 0.25 | -0.128 | 0.346 | 0.358 | 1.12
O=C1[C@H]2[C@H]3[C@H](O)[C@H](O)CC(=NO[C@@H]4O[C@H](CO)[C@@H](O)[C@H](O)[C@H]4O)[C@H]3CC[C@H]2C(=O)N1c1cccc(Oc2ccccc2)c1 | 0.162 | -0.31 (inactive) | 0.257 (inactive) | -0.838 (inactive) | -0.462 (inactive) | 0.528 | -0.0846 | 0.625 | 0.367 | 1.09
C#CCCCON=C1C[C@@H](O)[C@@H](O)[C@@H]2[C@@H]3C(=O)N(c4cccc(Oc5ccccc5)c4)C(=O)[C@@H]3CC[C@H]12 | -0.591 | -0.593 (inactive) | 0.0591 (inactive) | -0.57 (inactive) | -0.236 (inactive) | -0.77 | -0.191 | 0.32 | 0.855 | -1.01
C=CC[C@@H]1C=C[C@H](ON=C[C@@H](C)[C@H](OCc2ccccc2)C(C)C)[C@@H](CO)O1 | -0.2 | -1.39 (inactive) | 0.787 (inactive) | 1.31 (inactive) | 0.3 (inactive) | -1.32 | -0.238 | -0.617 | -0.396 | -0.119
O=C1[C@H]2[C@H]3[C@H](O)[C@H](O)CC(=NOC[C@@H](O)COCc4ccco4)[C@H]3CC[C@H]2C(=O)N1c1ccc(F)cc1F | -0.459 | -2.57 (inactive) | -1.34 (inactive) | 0.699 (inactive) | -0.455 (inactive) | -1.07 | -0.103 | 2.05 | 1.84 | 0.717
C=CC[C@@H]1C=C[C@H](ON=C(C)CCN2CCc3nc(-c4ccccc4)c(-c4ccccc4)cc3C2)[C@@H](CO)O1 | 0.0399 | -0.648 (inactive) | -0.117 (inactive) | -0.0033 (inactive) | -1.03 (inactive) | 0.313 | -0.0719 | 0.593 | 0.415 | 1.12
O=C1[C@H]2[C@H]3[C@H](O)[C@H](O)CC(=NOCc4ccccc4)[C@@H]3CC[C@H]2C(=O)N1C[C@@H]1CCCO1 | 0.0388 | 0.379 (inactive) | -0.614 (inactive) | -0.115 (inactive) | 0.105 (inactive) | 0.632 | -0.157 | 0.304 | 0.198 | 0.317
CC(C)[C@@H](OCc1ccccc1)[C@H](C)C=NOC[C@@H](O)COCc1ccco1 | -0.304 | -0.33 (inactive) | 0.117 (inactive) | 1.99 (inactive) | 0.109 (inactive) | -2.14 | -0.32 | -0.712 | -0.491 | -1.11
COC(=O)CC=C[C@@H](C)[C@@H](C=NO[C@@H]1O[C@H](COC(C)=O)[C@@H](OC(C)=O)[C@H](OC(C)=O)[C@H]1OC(C)=O)OC | 0.359 | 0.36 (inactive) | -0.743 (inactive) | 0.834 (inactive) | 0.0774 (inactive) | -0.769 | -0.165 | 0.698 | 0.32 | 0.0568
COC(=O)CC=C[C@@H](C)[C@@H](C=NO[C@H](C)c1cn([C@H](CO)Cc2ccccc2)nn1)OC | 0.247 | -0.742 (inactive) | 0.226 (inactive) | 0.359 (inactive) | 0.303 (inactive) | 0.21 | -0.128 | 1.09 | 1.78 | 1.08
COC(=O)CC=C[C@@H](C)[C@H](OCc1cccc(-c2ccccc2)c1)C1CCCCC1 | -0.106 | -0.44 (inactive) | 0.125 (inactive) | 0.68 (inactive) | -0.198 (inactive) | 1.85 | -0.176 | 0.439 | -0.17 | 0.412
CCOC(=O)[C@H](Cc1ccccc1)NC(=O)CCC1CC(OC(=O)NCCc2ccc(F)cc2)CC2(CCCC(COC(=O)NCCCN3CCCC3=O)O2)O1 (stereo not given in full) | 0.126 | -1.04 (inactive) | -1.68 (inactive) | -0.165 (inactive) | 0.0137 (inactive) | 0.625 | -0.206 | 0.144 | 0.321 | 0.733
COC(=O)[C@@H]1CC[C@H](C)[C@@H](c2ccc(C)cc2)N1C(=O)c1ccc(C=NO[C@@H](C)c2cn([C@H](CO)Cc3ccccc3)nn2)cc1 | 0.408 | -2.15 (inactive) | 0.476 (inactive) | 5.32 (inactive) | -0.216 (inactive) | 0.279 | -0.024 | 0.243 | 0.634 | 0.738
COC(=O)CC=C[C@@H](C)[C@@H](C=NOC[C@H]1O[C@H](c2ccccc2)C=C[C@@H]1Oc1ccc(OC)cc1)OC | 0.0372 | -0.193 (inactive) | 0.257 (inactive) | 1.34 (inactive) | 0.611 (inactive) | -0.682 | -0.208 | -0.52 | -0.305 | 0.161
COC(=O)[C@@H]1CC[C@H](C)[C@@H](c2ccc(C)cc2)N1C(=O)c1ccc(C=NOC[C@@H](C)[C@H](OCc2ccccc2)C(C)C)cc1 | 0.156 | -1.17 (inactive) | 0.978 (inactive) | 6.15 (inactive) | -0.207 (inactive) | 0.409 | -0.018 | 0.0707 | 0.537 | 1.28
CCOC(=O)CCN1C(=O)[C@H]2[C@H]3[C@H](O)[C@H](O)CC(=NOCc4ccccc4)[C@H]3CC[C@H]2C1=O | 0.14 | 0.223 (inactive) | 1.14 (inactive) | -0.295 (inactive) | -0.21 (inactive) | 0.758 | 0.0805 | -0.296 | -0.522 | -0.212
CO[C@H]1COC(=O)CC=C[C@H](C)[C@@H](OC)COC(=O)[C@@H](C)COC(=O)CC=C[C@@H]1C | -0.545 | -1.66 (inactive) | 0.0344 (inactive) | -0.292 (inactive) | -1.02 (inactive) | -0.411 | -0.331 | 2.79 | 2.2 | 2.12
Cc1cc2c(nc1C)CCCCN2CC(C)ON=C[C@@H](C)[C@H](OCc1ccccc1)C(C)C (stereo not given in full) | -0.918 | -4.86 (inactive) | 0.207 (inactive) | 2.44 (inactive) | 0.676 (inactive) | -1.88 | -0.26 | -3.92 | -1.34 | -0.436
CO[C@H]1COC(=O)CCC[C@@H](C)[C@H](OC)COC(=O)[C@@H]2CCCN2C(=O)CC=C[C@@H]1C | 0.236 | -0.717 (inactive) | 0.55 (inactive) | -0.385 (inactive) | -0.0072 (inactive) | -0.44 | -0.101 | 2.64 | 1.05 | 2.06
CC(C)=CCCC(C)=CCON=C1C[C@@H](O)[C@@H](O)[C@@H]2[C@@H]3C(=O)N(C(C)(C)C)C(=O)[C@@H]3CC[C@H]12 | 0.158 | 0.232 (inactive) | -0.625 (inactive) | 0.7 (inactive) | 0.871 (inactive) | 0.0957 | 0.0442 | 0.366 | 0.987 | 0.435
COC(=O)[C@H](C)NC(=O)CCC1CC(OC(=O)NCc2ccc3c(c2)OCO3)CC2(CCCC(COC(=O)NCCc3ccccc3OC)O2)O1 (stereo not given in full) | -0.0418 | -0.643 (inactive) | 0.301 (inactive) | 0.0167 (inactive) | 0.711 (inactive) | -0.0673 | -0.154 | 0.465 | 0.182 | -0.004
O=C1CCCC=C1C(O)CCCCBr (stereo not given) | 0.0756 | -3.99 (inactive) | -0.548 (inactive) | 1.37 (inactive) | 27 (active) | 1.51 | -0.0523 | 0.201 | 0.686 | 0.333
C=COC[C@@H]1CN2[C@@H](CC[C@@H](C)[C@@H]2c2ccc(Br)cc2)C(=O)O1 | -0.219 | -2.67 (inactive) | -1.06 (inactive) | 6.83 (inactive) | -0.544 (inactive) | -0.505 | -0.253 | 0.348 | -0.051 | -0.211
CCN1C(=O)[C@H]2[C@H]3[C@H](O)[C@H](O)CC(=NOC[C@H]4O[C@H](c5ccccc5)C=C[C@@H]4Oc4ccc(OC)cc4)[C@@H]3CC[C@H]2C1=O | 0.353 | -0.509 (inactive) | 1.13 (inactive) | 0.843 (inactive) | 0.126 (inactive) | 0.29 | 0.0497 | 0.66 | 0.586 | 0.827
CCOC(=O)NN=C1C[C@@H](O)[C@@H](O)[C@@H]2[C@@H]3C(=O)N([C@@H](C)c4ccccc4)C(=O)[C@@H]3CC[C@H]12 | 0.0373 | -0.339 (inactive) | 0.627 (inactive) | -0.115 (inactive) | -0.174 (inactive) | -0.0822 | -0.0131 | 0.834 | 0.522 | 0.127
C#CCCCON=C1C[C@@H](O)[C@@H](O)[C@@H]2[C@@H]3C(=O)N(CC)C(=O)[C@@H]3CC[C@@H]12 | -0.0855 | 0.0213 (inactive) | -0.327 (inactive) | -0.116 (inactive) | -0.14 (inactive) | -0.0757 | -0.181 | 0.787 | 0.555 | 1.2
COc1ccc(O[C@@H]2[C@H](O)CO[C@H]2C=Cc2ccccc2)cc1 | -0.0668 | -0.617 (inactive) | -1.74 (inactive) | 0.284 (inactive) | -1.04 (inactive) | -0.06 | -0.179 | -0.696 | -0.668 | 0.253
O=C1C=C[C@@H](O)[C@@H]2[C@@H]3C(=O)N(c4ccc(F)cc4F)C(=O)[C@@H]3CC[C@@H]12 | 0.15 | -1.18 (inactive) | 0.0333 (inactive) | 0.332 (inactive) | 0.41 (inactive) | 0.275 | -0.123 | 1.15 | 0.629 | 0.93
C#CCCCON=C1[C@H]2CCn3c(=O)n(-c4ccccc4)c(=O)n3[C@H]2[C@H](O)[C@@H]2O[C@H]12 | 0.0823 | -0.146 (inactive) | 0.423 (inactive) | -0.112 (inactive) | 0.462 (inactive) | -0.126 | -0.23 | 0.494 | 1.27 | 0.504

— PubChem BioAssay
